Experimental data from PubChem BioAssay AID1159580 (chemical genetic matrix, 2015).
Where “and” joins values, the source holds several entries; their conditions need not be identical. Equal entries are not always repeated. In all, about 5,500 compounds went through this assay and about 2,000 (36%) were called active. Another 18% or so got no clear call; they are omitted. Cut-off read from the data, not from the text of the source: active = normalized growth mostly below about 0.91 (no sharp cut-off); inconclusive = no clear call, values can overlap the other calls; inactive = mostly above about 0.92. This is one part of the list.

Assay: chemical genetic growth profiling, strain panel (AID 1159580);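 note: tested at 20 µM; growth read once vehicle control cultures reached saturation at 30 °C; 1 = growth at the plate median or of vehicle wells; lower values mean less growth of the strain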
Settings: S. cerevisiae deletion strains, growth OD

With `O=c1c(O)c(-c2ccccc2)oc2cc(O)ccc12` the normalized growth (locus YAL021C, strain ccr4, stronger effect = lower value) was 0.572 (active), the normalized growth (locus YAL026C, strain drs2, stronger effect = lower value) was 0.486 (active) and the normalized growth (locus YAL030W, strain snc1, stronger effect = lower value) was 0.66 (active). For the same compound, the normalized growth (locus YBL061C, strain skt5, stronger effect = lower value) was 0.685 (active), the normalized growth (locus YBR009C, strain hhf1, stronger effect = lower value) was 0.597 (active) and the normalized growth (locus YBR021W, strain FUR4, stronger effect = lower value) was 1.05 (inactive). The normalized growth (locus YBR023C, strain chs3, stronger effect = lower value) was 0.518 (active), the normalized growth (locus YBR171W, strain sec66, stronger effect = lower value) was 0.825 (active) and the normalized growth (locus YBR229C, strain ROT2, stronger effect = lower value) was 0.873 (active). The normalized growth (locus YBR231C, strain swc5, stronger effect = lower value) was 0.572 (active), the normalized growth (locus YBR279W, strain paf1, stronger effect = lower value) was 0.641 (active) and the normalized growth (locus YCL011C, strain gbp2, stronger effect = lower value) was 0.583 (active). For the same compound, the normalized growth (locus YCL016C, strain dcc1, stronger effect = lower value) was 0.711 (active), the normalized growth (locus YCL029C, strain bik1, stronger effect = lower value) was 0.779 (active) and the normalized growth (locus YCL061C, strain MRC1, stronger effect = lower value) was 0.799 (active). For the same compound, the normalized growth (locus YCL069W, strain vba3, stronger effect = lower value) was 0.864 (active), the normalized growth (locus YCR088W, strain abp1, stronger effect = lower value) was 0.937 (inactive) and the normalized growth (locus YDL005C, strain med2, stronger effect = lower value) was 0.941 (inactive). The normalized growth (locus YDL035C, strain GPR1, stronger effect = lower value) was 0.432 (active), the normalized growth (locus YDL040C, strain nat1, stronger effect = lower value) was 0.847 (active) and the normalized growth (locus YDL074C, strain BRE1, stronger effect = lower value) was 0.455 (active). For the same compound, the normalized growth (locus YDL101C, strain DUN1, stronger effect = lower value) was 0.697 (active), the normalized growth (locus YDL185W, strain tfp1, stronger effect = lower value) was 0.928 (inactive) and the normalized growth (locus YDL192W, strain arf1, stronger effect = lower value) was 0.664 (active). The normalized growth (locus YDR001C, strain nth1, stronger effect = lower value) was 0.887 (active), the normalized growth (locus YDR069C, strain doa4, stronger effect = lower value) was 0.413 (active) and the normalized growth (locus YDR101C, strain arx1, stronger effect = lower value) was 0.903 (active). For the same compound, the normalized growth (locus YDR137W, strain rgp1, stronger effect = lower value) was 0.38 (active), the normalized growth (locus YDR150W, strain NUM1, stronger effect = lower value) was 0.707 (active) and the normalized growth (locus YDR159W, strain sac3, stronger effect = lower value) was 0.886 (inactive). The normalized growth (locus YDR162C, strain NBP2, stronger effect = lower value) was 0.121 (active), the normalized growth (locus YDR195W, strain ref2) was 1.07 (inactive) and the normalized growth (locus YDR297W, strain sur2, stronger effect = lower value) was 0.77 (active). For the same compound, the normalized growth (locus YDR318W, strain mcm21, stronger effect = lower value) was 0.708 (active), the normalized growth (locus YDR334W, strain swr1, stronger effect = lower value) was 0.704 (active) and the normalized growth (locus YDR335W, strain msn5, stronger effect = lower value) was 0.757 (active). For the same compound, the normalized growth (locus YDR388W, stronger effect = lower value) was 0.759 (active), the normalized growth (locus YDR392W, strain spt3, stronger effect = lower value) was 0.369 (active) and the normalized growth (locus YDR502C, strain sam2, stronger effect = lower value) was 0.751 (active). For the same compound, the normalized growth (locus YEL003W, strain gim4, stronger effect = lower value) was 0.754 (active), the normalized growth (locus YEL037C, strain rad23, stronger effect = lower value) was 0.794 (active) and the normalized growth (locus YEL061C, strain CIN8 (second series), stronger effect = lower value) was 0.915 (inactive). For the same compound, the normalized growth (locus YEL061C, strain CIN8, stronger effect = lower value) was 0.705 (active), the normalized growth (locus YER015W, strain faa2, stronger effect = lower value) was 0.454 (active) and the normalized growth (locus YER016W, strain bim1, stronger effect = lower value) was 0.766 (active). The normalized growth (locus YER110C, stronger effect = lower value) was 0.92 (inactive), the normalized growth (locus YER111C, strain swi4, stronger effect = lower value) was 0.873 (active) and the normalized growth (locus YER155C, strain BEM2 (second series), stronger effect = lower value) was 0.81 (active). For the same compound, the normalized growth (locus YER155C, strain BEM2, stronger effect = lower value) was 0.627 (active), the normalized growth (locus YER167W, strain BCK2, stronger effect = lower value) was 0.676 (active) and the normalized growth (locus YFR010W, strain ubp6, stronger effect = lower value) was 0.62 (active). For the same compound, the normalized growth (locus YGL078C, strain dbp3, stronger effect = lower value) was 0.948 (inactive), the normalized growth (locus YGL086W, strain mad1, stronger effect = lower value) was 0.699 (active) and the normalized growth (locus YGL167C, strain pmr1, stronger effect = lower value) was 0.882 (active). The normalized growth (locus YGL173C, strain kem1, stronger effect = lower value) was 0.382 (active), the normalized growth (locus YGL227W, strain vid30, stronger effect = lower value) was 0.931 (inactive) and the normalized growth (locus YGL240W, strain doc1, stronger effect = lower value) was 0.675 (active). For the same compound, the normalized growth (locus YGL248W, strain PDE1, stronger effect = lower value) was 0.506 (active), the normalized growth (locus YGL253W, strain hxk2, stronger effect = lower value) was 0.508 (active) and the normalized growth (locus YGR078C, strain PAC10, stronger effect = lower value) was 0.586 (active). For the same compound, the normalized growth (locus YGR135W, strain pre9, stronger effect = lower value) was 0.675 (active), the normalized growth (locus YGR252W, strain gcn5, stronger effect = lower value) was 0.701 (active) and the normalized growth (locus YHR013C, strain ard1, stronger effect = lower value) was 0.439 (active). The normalized growth (locus YHR027C, strain rpn1, stronger effect = lower value) was 0.339 (active), the normalized growth (locus YHR030C, strain SLT2, stronger effect = lower value) was 0.434 (active) and 1.07 (inactive) and the normalized growth (locus YHR079C, strain IRE1 (second series), stronger effect = lower value) was 0.913 (active). For the same compound, the normalized growth (locus YHR079C, strain IRE1, stronger effect = lower value) was 1.07 (inactive), the normalized growth (locus YHR094C, strain hxt1, stronger effect = lower value) was 0.903 (active) and the normalized growth (locus YHR129C, strain ARP1, stronger effect = lower value) was 0.564 (active). The normalized growth (locus YHR142W, strain chs7, stronger effect = lower value) was 0.474 (active), the normalized growth (locus YHR200W, strain rpn10, stronger effect = lower value) was 0.825 (active) and the normalized growth (locus YIL066C, strain RNR3, stronger effect = lower value) was 0.663 (active). The normalized growth (locus YIL073C, strain SPO22, stronger effect = lower value) was 0.326 (active), the normalized growth (locus YIL125W, strain kgd1, stronger effect = lower value) was 0.951 (inactive) and the normalized growth (locus YIR030C, strain dcg1, stronger effect = lower value) was 0.858 (active). The normalized growth (locus YJL092W, strain hpr5, stronger effect = lower value) was 0.79 (active), the normalized growth (locus YJL095W, strain BCK1 (second series), stronger effect = lower value) was 0.337 (active) and the normalized growth (locus YJL095W, strain BCK1, stronger effect = lower value) was 0.208 (active) and 1.01 (inactive). For the same compound, the normalized growth (locus YJL115W, strain asf1, stronger effect = lower value) was 0.9 (active), the normalized growth (locus YJL129C, strain trk1, stronger effect = lower value) was 0.809 (active) and the normalized growth (locus YJL134W, strain LCB3, stronger effect = lower value) was 0.844 (active). For the same compound, the normalized growth (locus YJL154C, strain vps35, stronger effect = lower value) was 0.885 (active), the normalized growth (locus YJL164C, strain tpk1, stronger effect = lower value) was 0.432 (active) and the normalized growth (locus YJL166W, strain qcr8, stronger effect = lower value) was 0.471 (active). The normalized growth (locus YJL168C, strain set2, stronger effect = lower value) was 0.902 (active), the normalized growth (locus YJL187C, strain SWE1 (second series), stronger effect = lower value) was 0.5 (active) and the normalized growth (locus YJL187C, strain SWE1, stronger effect = lower value) was 0.653 (active). The normalized growth (locus YJR043C, strain POL32, stronger effect = lower value) was 0.387 (active), the normalized growth (locus YJR066W, strain TOR1, stronger effect = lower value) was 0.982 (inactive) and the normalized growth (locus YJR075W, strain HOC1, stronger effect = lower value) was 0.571 (active).
